# The supplement of paper PMC6555819
# Key:
# Assay in all cases: PBM binding z-score (relative to random genomic background probes); higher = stronger binding; sequences stand for … in GC…GCGATTGACAGCGTAGAATGAAGG
# [1] = tested on: FXR:RXRa (NR concentration 270 nM, RXRa partner concentration 90 nM)
# Method in brief: (§1)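 Binding buffer was PBS pH 7.4 with 2% milk, 0.02% Triton X-100, 1 mM DTT, 0.2 mg/mL BSA and 0.4 mg/ml salmon testes DNA. In it, ligand-free nuclear receptor dimers were incubated 1 h on custom Agilent 4×180K protein-binding microarrays carrying double-stranded probes. Antibodies against each partner (one per run) detected binding, and z-scores were calculated against random background probes after regression normalization of scanned fluorescence.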
# [2] = tested on: LXRa:RXRa (NR concentration 270 nM, RXRa partner concentration 90 nM)
# Method in brief: as §1
# [3] = tested on: LXRa homodimer (NR concentration 270 nM)
# Method in brief: as §1
# [4] = tested on: LXRb:RXRa (NR concentration 270 nM, RXRa partner concentration 90 nM)
# Method in brief: as §1
# [5] = tested on: LXRb homodimer (NR concentration 270 nM)
# Method in brief: as §1
# [6] = tested on: PPARa:RXRa (NR concentration 270 nM, RXRa partner concentration 90 nM)
# Method in brief: as §1
# [7] = tested on: PPARg:RXRa 270nM:90nM, anti-RXR (NR concentration 270 nM, RXRa partner concentration 90 nM)
# Method in brief: as §1
# [8] = tested on: PPARg:RXRa 30nM:10nM, anti-RXR (NR concentration 30 nM, RXRa partner concentration 10 nM)
# Method in brief: as §1
# [9] = tested on: PPARg:RXRa 90nM:30nM, anti-RXR (NR concentration 90 nM, RXRa partner concentration 30 nM)
# Method in brief: as §1
# [10] = tested on: PPARg:RXRa (NR concentration 180 nM, RXRa partner concentration 90 nM)
# Method in brief: as §1
Sequence,PBM binding z-score [1],PBM binding z-score [2],PBM binding z-score [3],PBM binding z-score [4],PBM binding z-score [5],PBM binding z-score [6],PBM binding z-score [7],PBM binding z-score [8],PBM binding z-score [9],PBM binding z-score [10]
CCTACTGGGCCAAAACGGTCATTGATGCCGATAA,-0.421,-0.427,0.0364,-0.333,-0.867,0.309,0.904,-0.186,0.162,
ATCTCTAGGTTAAAGTTCAGTGAATCCCGAGGAT,2.96,3.76,3.34,2.61,1.62,5.59,8.62,8.86,9.27,
CAAACTAGGTCACGAAAGGTCAAAGTTGAATGAC,7.31,8.11,8.31,7.43,2.68,6.6,8.55,7.45,8.74,
TCATATAGGTGAAAGGTGAAAGTCGGTGTGGTAA,2.9,2.52,0.284,2.76,0.0843,6.44,9.98,10.2,12.3,
CAATCTAGGTCACAGAGGTCAAAGTCCGTGCGTA,7.18,7.04,7.96,6.3,2.8,6.7,8.69,7.34,9.13,
CATACAGGGTCATCTAGGCCAGAGTAGGGACGGC,6.67,4.77,0.311,3.7,0.71,5.58,5.22,2.16,4.02,
CCCACTGGGGCAAAGGTTACCATACTCAGTACGA,1.6,1.6,-0.143,2,-0.809,5.98,9.71,9.33,11.5,
ATCGAAAGGTCGAAGGTGAGTACACCCACCCGAA,4.49,3.49,0.413,2.92,0.705,4.68,4.86,2.04,3.87,
TGGCCTAGGTCATGGGCCAGTATACCACGCGAAC,4.4,2.91,-0.382,1.57,-1.26,3.93,3.6,0.481,2.22,
CCTAGTGGGCCAAAGGTCATTGATTCCAATGCTC,5.47,5.18,3.76,5.23,0.768,6.76,10.7,13.5,12.9,
ACTTGGAGGACAAAGGTCAGAGCTACGCCAGTGA,4.75,4.49,1.97,3.58,0.676,5.71,9.07,8.21,10.6,
CAAAGTAGGTCAAGGTCAAAGTCGGTTTGTGCCA,6.64,5.74,4.44,4.67,1.7,6.22,8.02,7.19,8.49,
CCTTACGGGTCACGGTTATAGCACGGGTGGTACG,5.96,4.01,0.000447,3.23,-0.179,5.56,5.89,2.69,4.69,
ACTCGGAGGGCAAAGGTCAGAGCTACGCCAGTGA,5.79,5.11,1.08,4.14,-0.447,6.1,8.48,8.91,9.51,
TGAATGAGGTGAAAGATCAGGGAACGTGGCGTCG,1.19,1.1,-0.421,0.428,0.209,4.52,6.92,6.44,7.54,
TATACAGGGTCAAAGGGCAGAGTACGAATGTCGA,7.38,6.55,3.16,5.44,3.33,6.52,8.53,7.25,8.56,
CGTCCAAGGTCAGCAGGTCAGAGAAAGCGACGTG,6.51,4.01,0.793,3.26,-0.208,4.78,5.15,1.61,3.69,
AGTCAAAGTTCAGGACGAGATAACGTAAAGCACG,3.4,3.72,1.12,1.81,0.41,3.28,4.8,2.31,3.71,
ATAGAAAGGTCGAAGGTGAGTATACCCACCCGAA,4.15,3.25,0.28,2.61,0.606,4.56,5.47,2.38,4.64,
ACTAGTAGGCCAAGGGTCACTCAAGATTAGTCCG,2.69,2.91,0.417,2.98,0.0422,5.64,9.26,10.9,10.4,
AATACAGGGTCACTAGGTCAGAGTAGGTACGAAT,6.69,5.67,2.22,4.43,1.37,6.03,7.62,4.74,7.08,
CAAACTAGGTCAAGGTCAAAGTAGGTTTGTGCCA,7.18,5.78,4.55,4.82,1.64,6.41,8.19,6.7,8.63,
CGAACTAGGTCAAAGGCCAGTGAAAGGCGACGTA,4.37,2.92,-0.479,1.81,-0.821,5.83,9.43,9.62,10.3,
ACTTACGGGTCAAGGAGGTTATAGCACGCGTATA,6.35,4.93,1.1,4.17,0.922,5.72,5.1,2.1,3.84,
CCAGACAGGTGAAAGGTCACTCAGTCTGGTACGC,5.43,5.49,2.57,4.91,0.389,6.31,8.84,7.76,8.99,
ATATGTAGGTTAGCTGGGGTCATTCCGACTAGGC,4.03,5.97,3.23,4.79,1.3,5.14,5.12,2.35,4.36,

Sequence,PBM binding z-score [1],PBM binding z-score [2],PBM binding z-score [3],PBM binding z-score [4],PBM binding z-score [5],PBM binding z-score [6],PBM binding z-score [7],PBM binding z-score [8],PBM binding z-score [9],PBM binding z-score [10]
CCTTACGGGTCAGGAGGTTATAGCACGACGAGCG,4.11,3,0.272,2.52,-0.12,4.49,4.07,1.19,2.57,
TCATATAGGTTAAAGGTGAAAGTCGGTGTGGTAA,4.54,4.09,0.882,3.59,0.683,6.28,9.55,10.5,11.5,
CAAAGTAGGTCACCGGAAGGTCAAAGTCCGCATG,6.09,6.41,5.29,5.63,1.43,6.43,8.21,6.7,8.45,
ACTCGGAGGATAAAGGTCAGAGCTACGCCAGTGA,3.3,3.42,1.27,2.83,0.273,4.23,6.4,5,6.8,
TTACCAAAGTGAAAGGTCGTTGATGCACGCCTTG,1.49,1.82,0.432,1.57,-0.402,3.17,5.13,2.97,5.02,
TCTAGTTGGTCACGGAGGTCACACGCGACGGGTA,3.47,3.74,2.9,3.14,0.904,3.95,4.08,3.3,3.9,
TATACAGGGTCTAAGGCCAGAGTACGAATGTCGA,0.41,0.239,0.14,0.157,0.936,,1.86,0.951,1.51,1.09
TCATATAGGTAATCAGGTGAAAGTCCGTAAGTTA,1.07,0.945,0.314,0.96,0.374,2.68,4.24,4.28,4.2,
TCAGATAGGTAAAGGTGAAAGTCGAACGATATGA,0.962,1.49,-0.219,1.3,-0.401,,3.99,4.4,4.3,2.56
TTACCAAGGTGAAGGTCGTGGATCCCTCTGTAGA,1.6,1.33,0.0601,1.45,-0.935,3.03,4.71,2.78,4.4,
ATCGAAAGGTCGTGACGTGAGTATACAGAAAGGC,5.34,3.84,-0.0538,3.03,0.128,4.8,3.82,1.41,2.77,
TTAACAAGGTGAAAGGTCGTTGATGCACGCCTTG,3.99,3.48,0.202,2.81,-0.19,6,8.81,9.66,9.79,
CCGACTGGGTCAAAGGTTACCATACTCAGTACGA,4.79,4.3,0.367,4.02,-0.508,,10.2,9.87,11.1,12
AGTCAAAGGTCACTAGGTAACGTAAGATTCAGCT,7.63,6.45,2.46,5.48,2.78,6.42,8.5,6.26,8.47,
CCTACTGGGCCAAGCTCATTGATCAGTCAAAGCA,-0.645,-0.823,-0.557,-0.699,-1.01,0.0972,0.223,-0.794,-0.165,
TTATCAAGGTGAAAGGTCGTTGATGCACGCCTTG,3.92,3.41,0.476,2.84,0.104,5.86,9.22,9.21,11,
TAGCCTAGGTCATGGGCCTGTATACCACGCGAAC,4.51,3.39,0.196,2.64,-0.604,4.12,3.29,0.751,2.07,
TAGCCTAGGTGATTGGGCCAGTATAGTACGCATC,-0.581,-0.692,-0.293,-0.59,-0.51,-0.146,-0.141,-0.21,-0.578,
CAAACTAGGTCAAGGGGTCAAAGTCCGCTTCCCG,7.14,6.22,3.83,6.08,1.17,6.9,8.96,8.47,9.27,
CAAACTAGGTCACCGGAAGGTCAAAGTTCGCATG,6.72,6.36,5.74,5.3,1.86,6.44,8.11,6.06,8.3,
CCTAGTTGGTCAAGGTCTCACACGCTATAGGTAC,0.271,0.379,0.569,0.343,0.483,,1.09,0.321,0.561,0.786
CAAACTAGGTCAAAGGTCAGAGTCGAGCCAACCA,7.83,6.32,3.45,6.4,1.62,7.34,11.1,13.1,13.7,
ACTCGGAGGACAGAGGTCAGAGCTACGCCAGTGA,2.85,3.27,0.56,2.62,-0.0333,3.83,4.96,2.62,4.8,
CCTACTGGGCCAATGTCATTGATCAGTCAAAGCA,-0.931,-0.71,-0.956,-0.421,-0.826,,0.774,-0.129,0.12,0.865
AGAATGGGGTTAAGATCAGGGAAACAGAATACAT,4.23,3.54,0.59,4.19,2.1,5.62,4.5,2.12,3.37,
TCTTGTTGATCAAAGGTTAAGAAAGCCGAAGCCT,1.37,2.26,0.368,2.11,0.469,3.71,6.29,5.57,6.85,
